PubChem BioAssay (NCI)
Compounds without any hit were thinned out: in the full panel of roughly 83,000, 20% have a hit.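 Activity criterion: percent growth below 10, measured after cells in 96-well plates were exposed to a single compound concentration for 48 hours.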 Unmarked numbers belong to inactive results. The source made the active and inactive calls.

System: OVCAR-4 ovarian
Assay: NCI-60 one-dose screen, 48 h (100 = growth as untreated, 0 = no growth, -100 = all killed)
Conditions: 10 µM unless noted

SMILES	growth
COc1cccc(-c2nc3sccn3c2-c2ccnc(NCCCNS(=O)(=O)c3c(Cl)cccc3Cl)c2)c1	56.7%
CC1=NN(c2nc(-c3ccc(Cl)cc3)c(C#N)c(N3CCOCC3)n2)C(=O)C1	51.5%
Cc1nc2c3c(-c4ccccc4)c(-c4ccccc4)oc3ncn2n1	83%
C=CC(=O)Nc1cccc(-c2nc(SC)nc(NCc3ccccc3)c2C#N)c1	48.5%
N#Cc1c(N)n(CCNC(=O)c2ccccc2)c2nc3ccccc3nc12	114%
C=C(C)[C@@H]1CC[C@]2(C(=O)OC)CC[C@]3(C)[C@H](CC[C@@H]4[C@@]5(C)C/C(=C/c6cccc(I)c6)C(=O)C(C)(C)[C@@H]5CC[C@]43C)[C@@H]12	107%
Cc1c(/C=C/[N+](=O)[O-])ccc2c1[nH]c1ccccc12	116%
COc1cc(/C=C/c2cc(O)c3cc(C(C)=O)c(=O)oc3c2)cc2c1O[C@]1(C)CC[C@@H](O)C(C)(C)[C@H]1C2	66.1%
CCCOc1ccc2nc(NC(=O)OC)[nH]c2c1	53.3%
COc1cc(/C=C/C(=O)c2ccc(O)c(CN3CCN(c4cc5c(cc4F)c(=O)c(C(=O)O)cn5C4CC4)CC3)c2)cc(OC)c1OC	49.8%
C=CCSSc1ncnc2c1ncn2C1OC(CO)C(O)C1O (stereo unspecified)	33.8%
COc1cc2nc(N3CCCC3)nc(NCc3ccccc3)c2cc1OC	57.2%
CC[C@H]1OC(=O)[C@H](C)[C@@H](O[C@H]2C[C@@](C)(OC)[C@@H](O)[C@H](C)O2)[C@H](C)[C@@H](O[C@@H]2O[C@H](C)C[C@H](N(C)C)[C@H]2O)[C@](C)(O)C[C@H](C)CN(C)[C@H](C)[C@@H](O)[C@]1(C)O	108%
CSc1nc(NCCN2CCOCC2)c(C#N)c(-c2cccc([N+](=O)[O-])c2)n1	87.3%
CC(C)c1c(C(=O)c2ccccc2)c(-c2ccccc2)c(-c2ccc(F)cc2)n1CC[C@@H](O)C[C@@H](O)CC(=O)O	87.5%
N#CCCN=Nc1c(O)[nH]c2ccc([N+](=O)[O-])cc12	105%

SMILES	growth
CC[C@@H]1O[C@H](O[C@@H](c2cnc[nH]2)[C@H](NC(=O)c2nc([C@H](CC(N)=O)NC[C@@H](N)C(N)=O)nc(N)c2C)C(=O)N[C@H](C)[C@H](O)[C@H](C)C(=O)N[C@@H](C(=O)NCCc2nc(-c3nc(C(=O)NCCCCN=C(N)N)cs3)cs2)[C@@H](C)O)[C@H](O[C@@H]2O[C@H](CO)[C@H](O)[C@H](OC(N)=O)[C@@H]2O)[C@H](C)[C@@H]1C	85.6%
COc1cc2nc(N3CCCC3)nc(Nc3ccccc3)c2cc1OC	25.1%
Nc1nc2ncc(CCNc3ccc(C(=O)O)cc3)nc2c(=O)[nH]1	127%
CCCN1CCN(c2ccc3nc(-c4ccc5nc(-c6ccc(OCC)cc6)[nH]c5c4)[nH]c3c2)CC1	-34.6% (active)
COc1ccc(Nc2nc(SC)nc(-c3cccc([N+](=O)[O-])c3)c2C#N)cc1	2.52% (active)
O=C1CC(=NCC(=O)n2c(-c3ccccc3)nc3ccccc32)NN1	97.5%
CC(C)(O)c1cn(CCCCN2C(=O)C(=O)c3ccccc32)nn1	96.5%
CCCCCCCCCCCCC[N+](C)(C)Cc1ccccc1	8.67% (active)
COc1ccc(/C=C/C(=O)c2ccc(O)c(CN3CCN(c4cc5c(cc4F)c(=O)c(C(=O)O)cn5C4CC4)CC3)c2)cc1	88.1%
O=S(=O)(Nc1ccc(OC(F)F)cc1)c1ccc(-c2cnc(C3CC3)o2)cc1	52.3%
N#C/C(=C\c1ccc(-c2cc(C(F)(F)F)ccc2Cl)o1)c1nc(-c2ccco2)cs1	85.1%
O=C(O)c1ccc(N=CC(=O)c2ccc(-c3ccccc3)cc2)cc1	101%
COc1cccc(-c2nn(C(C)(C)C)cc2-c2ccnc(NCCCNS(=O)(=O)c3ccc(C)cc3)c2)c1	103%
CC(C)n1c(/C=C/[C@@H](O)C[C@@H](O)CC(=O)O)c(-c2ccc(F)cc2)c2ccccc21	90.4%
N#Cc1c(-c2ccc(Cl)cc2)nc(N/N=C/c2cccc(Br)c2)nc1N1CCOCC1	95.6%
